Data as given in PubChem BioAssay AID1159580 (chemical genetic matrix, 2015).
Screen size: about 5,500 compounds; about 2,000 (36%) were called active. Inconclusive results (about 18%) are left out. No stated cut-off is given here; in the data, active means normalized growth mostly below about 0.91 (no sharp cut-off); inconclusive means no clear call, values can overlap the other calls; inactive means mostly above about 0.92. This is one part of the list.

Assay: chemical genetic growth profiling, strain panel (AID 1159580);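 further: tested at 20 µM; growth read once vehicle control cultures reached saturation at 30 °C; 1 = growth at the plate median or of vehicle wells; lower values mean less growth of the strain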
Details: growth OD
[1] = S. cerevisiae deletion strains, locus YAL013W, strain DEP1, active compounds read low
[2] = S. cerevisiae deletion strains, locus YBR229C, strain ROT2, active compounds read low
[3] = S. cerevisiae deletion strains, locus YDL101C, strain DUN1, active compounds read low
[4] = S. cerevisiae deletion strains, locus YDR150W, strain NUM1, active compounds read low
[5] = S. cerevisiae deletion strains, locus YEL061C, strain CIN8, active compounds read low
[6] = S. cerevisiae deletion strains, locus YGR078C, strain PAC10, active compounds read low
[7] = S. cerevisiae deletion strains, locus YHR030C, strain SLT2, active compounds read low
[8] = S. cerevisiae deletion strains, locus YHR087W, strain rtc3, active compounds read low
[9] = S. cerevisiae deletion strains, locus YJL187C, strain SWE1, active compounds read low
[10] = S. cerevisiae deletion strains, locus YJR043C, strain POL32, active compounds read low
[11] = S. cerevisiae deletion strains, locus YJR075W, strain HOC1, active compounds read low
[12] = S. cerevisiae deletion strains, locus YKL190W, strain CNB1, active compounds read low
[13] = S. cerevisiae deletion strains, locus YLR039C, strain RIC1, active compounds read low
[14] = S. cerevisiae deletion strains, locus YLR058C, strain SHM2 (second series), active compounds read low
[15] = S. cerevisiae deletion strains, locus YLR085C, strain ARP6, active compounds read low
[16] = S. cerevisiae deletion strains, locus YLR262C, strain YPT6, active compounds read low
[17] = S. cerevisiae deletion strains, locus YML094W, strain GIM5, active compounds read low
[18] = S. cerevisiae deletion strains, locus YMR219W, strain ESC1, active compounds read low
[19] = S. cerevisiae deletion strains, locus YMR263W, strain SAP30, active compounds read low
[20] = S. cerevisiae deletion strains, locus YMR307W, strain GAS1, active compounds read low
[21] = S. cerevisiae deletion strains, locus YNL153C, strain GIM3, active compounds read low
[22] = S. cerevisiae deletion strains, locus YNL298W, strain CLA4 (second series), active compounds read low
[23] = S. cerevisiae deletion strains, locus YNL322C, strain KRE1, active compounds read low
[24] = S. cerevisiae deletion strains, locus YNR030W, strain Alg12, active compounds read low
[25] = S. cerevisiae deletion strains, locus YPL055C, strain LGE1, active compounds read low
[26] = S. cerevisiae deletion strains, locus YPL241C, strain CIN2, active compounds read low
[27] = S. cerevisiae deletion strains, locus YPR135W, strain CTF4, active compounds read low
[28] = S. cerevisiae strains, strain wild type, active compounds read low
[29] = S. cerevisiae deletion strains, locus YAL040C, strain CLN3, active compounds read low
[30] = S. cerevisiae deletion strains, locus YDR363W, strain ESC2, active compounds read low
[31] = S. cerevisiae deletion strains, locus YER002W, strain NOP16, active compounds read low
[32] = S. cerevisiae deletion strains, locus YNL175C, strain NOP13, active compounds read low
[33] = S. cerevisiae deletion strains, locus YNL197C, strain WHI3, active compounds read low
[34] = S. cerevisiae deletion strains, locus YNL224C, strain SQS1, active compounds read low
[35] = S. cerevisiae deletion strains, locus YOR083W, strain WHI5 (second series), active compounds read low
[36] = S. cerevisiae deletion strains, locus YNL128W, strain TEP1, active compounds read low
[37] = S. cerevisiae deletion strains, locus YOL006C, strain TOP1, active compounds read low

Measured: normalized growth

CN(C(=O)Nc1ccccc1)n1cnc2ccccc2c1=O
inactive: [1] 0.999 | [2] 1.03 | [3] 1 | S. cerevisiae deletion strains, locus YDL134C, strain PPH21, active compounds read low 1.03 | [4] 0.917 | [5] 1.02 | [6] 1.01 | [7] 1.01 | [8] 0.994 | [9] 1.01 | [10] 0.998 | [11] 1.04 | [12] 1.01 | [13] 1 | [14] 1.02 | [15] 1.04 | [16] 1.01 | [17] 1.03 | [18] 1.01 | [19] 0.994 | [20] 0.98 | [21] 1.01 | [22] 1 | [23] 1.01 | [24] 1.01 | [25] 1.05 | [26] 1.02 | [27] 1 | [28] 1.01

CCCCCCC(C)(C)c1ccc([C@@H]2C[C@H](O)CC[C@H]2CCCO)c(O)c1
inactive: [1] 1.01 | [29] 0.993 | [4] 0.986 | [30] 1.02 | [31] 0.977 | [20] 1.01 | [32] 0.915 | [33] 0.944 | [34] 0.922 | [23] 1.01 | [35] 0.897 | [25] 0.998
active: [21] 0.716

CCCCCN(CCCCC)C(=O)C(CCC(=O)O)NC(=O)c1ccc(Cl)c(Cl)c1 (configuration not stated)
inactive: [1] 1.01 | [29] 1 | S. cerevisiae deletion strains, locus YCL061C, strain MRC1 (second series), active compounds read low 1 | [4] 0.993 | [30] 1.03 | [31] 0.991 | [7] 0.993 | S. cerevisiae deletion strains, locus YHR079C, strain IRE1, active compounds read low 0.986 | S. cerevisiae deletion strains, locus YJL095W, strain BCK1, active compounds read low 1.01 | S. cerevisiae deletion strains, locus YJR066W, strain TOR1, active compounds read low 0.97 | [11] 1.02 | S. cerevisiae deletion strains, locus YLR113W, strain HOG1, active compounds read low 0.952 | [20] 0.992 | [36] 0.963 | [32] 0.995 | S. cerevisiae deletion strains, locus YNL183C, strain NPR1, active compounds read low 0.949 | [33] 0.986 | [34] 0.985 | [35] 0.95 | S. cerevisiae deletion strains, locus YOR231W, strain MKK1, active compounds read low 0.983 | [25] 0.983 | S. cerevisiae deletion strains, locus YPL256C, strain CLN2, active compounds read low 0.987

COc1cc([N+](=O)[O-])ccc1N1CCCC1
inactive: [2] 0.941 | [4] 0.898 | [5] 0.912 | [8] 0.979 | [10] 0.951 | [11] 0.933 | [19] 0.928 | [36] 0.931 | [25] 0.946
active: [1] 0.898 | [3] 0.882 | [6] 0.882 | [7] 0.302 | [9] 0.902 | [13] 0.554 | [14] 0.929 | [15] 0.605 | [16] 0.661 | [17] 0.865 | [18] 0.934 | [20] 0.445 | [21] 0.913 | [22] 0.775 | [23] 0.916 | [24] 0.862 | [37] 0.522 | [26] 0.858 | [27] 0.512 | [28] 0.867

COC(=O)c1cc([N+](=O)[O-])ccc1N1CCOCC1
inactive: [1] 1.01 | [2] 1 | [3] 1.01 | [4] 0.98 | [5] 1.01 | [6] 1.01 | [7] 1.09 | [8] 1.02 | [9] 1 | [10] 0.991 | [11] 0.988 | [12] 1.01 | [13] 1.02 | [14] 1 | [15] 1.06 | [16] 1.01 | [17] 1.03 | [18] 1 | [19] 1 | [20] 1.06 | [21] 0.995 | [22] 1.05 | [23] 0.993 | [24] 1.03 | [37] 1.06 | [25] 1.02 | [26] 1.06 | [27] 1.04 | [28] 1.01
